{
  "source": "PubChem BioAssay (Tox21)",
  "note": "Results filed as inconclusive are left out. A number with no mark means an inactive call. Activity calls are given as the source filed them. Calls come from the whole dose curve; as a rule, active = well fitted activation curve with a large enough effect in the repeat runs; inconclusive = weak or mixed curves; inactive = flat fitted curve, though single readings scatter. Non-standard residues stand in square brackets, D forms with d. Residues, ends and D or L forms follow the SMILES beside them. *: point of attachment. Sta = CC(C)C[C@H](N)[C@@H](O)CC(=O)O; Isovaleryl = CC(C)CC(=O)*",
  "data": [
    {"experiment": "A CellTox Green Cytotoxicity Assay to monitor cytotoxicity in HEK293 cells - 32 hour (AID 1224881); note: nearly all actives have a fitted effect of over 40% in size; note: potency is the fitted concentration of half-maximal effect; for cytotoxicity increase: % is set by controls: 0 for no effect and ±100 for the full control effect", "conditions": "CellTox Green fluorescence; series mostly up to 76.8 µM; cytotoxicity increase: at the top concentration", "outline": "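Fluorescence from a DNA-binding dye excluded by viable cells was measured repeatedly in the same HEK293 wells (600 cells/well) during continuous compound exposure at 37 C. Each assay gives one read point: 0, 8, 16, 24, 32 or 40 h.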", "values": [
      {"smiles": "CC(C)CC(=O)N[C@H](C(=O)N[C@H](C(=O)N[C@@H](CC(C)C)[C@@H](O)CC(=O)N[C@@H](C)C(=O)N[C@@H](CC(C)C)[C@@H](O)CC(=O)O)C(C)C)C(C)C", "note": "(Isovaleryl-VV[Sta]A[Sta]-OH)", "cytotoxicity increase": "-0.438% [at 35.3 µM]"},
      {"smiles": "CCCCCCC(=O)c1ccccc1", "cytotoxicity increase": "22.5%"},
      {"smiles": "CNC(=O)c1c(I)c(NC(C)=O)c(I)c(C(=O)O)c1I", "cytotoxicity increase": "4.01% [at 35.3 µM]"},
      {"smiles": "CCCCCCCCCCCCCC(=O)OCC", "cytotoxicity increase": "-18.8%"},
      {"smiles": "C=CCN(CC=C)CC=C", "cytotoxicity increase": "-17.7%"},
      {"smiles": "O=C(O)CCC(=O)Nc1ccc(S(=O)(=O)Nc2nccs2)cc1", "cytotoxicity increase": "-22.4% [at 35.3 µM]"},
      {"smiles": "CC(O)C(CO)C(C)O", "note": "(stereo not given)", "cytotoxicity increase": "-0.333%"},
      {"smiles": "O=C(O)/C=C(\\CC(=O)O)C(=O)O", "cytotoxicity increase": "1.58% [at 35.3 µM]"},
      {"smiles": "CC(=O)Nc1ccc(S(=O)(=O)Nc2cc(C)on2)cc1", "cytotoxicity increase": "9.32% [at 35.3 µM]"},
      {"smiles": "C[C@@H](CN1CC(=O)NC(=O)C1)N1CC(=O)NC(=O)C1", "cytotoxicity increase": "-0.119% [at 35.3 µM]"},
      {"smiles": "CCN(CC)CC", "cytotoxicity increase": "-12%"},
      {"smiles": "CCCCCCCCOCCC#N", "cytotoxicity increase": "6.34%"},
      {"smiles": "CC/C=C/CCCCCCCCCCOC(C)=O", "cytotoxicity increase": "-1.48%"},
      {"smiles": "COC(=O)c1ccc(C(=O)O)cc1", "cytotoxicity increase": "-8.97%"},
      {"smiles": "COC(=O)C(c1ccccc1Cl)N1CCc2sccc2C1", "note": "(stereo not given)", "cytotoxicity increase": "13% [at 35.3 µM]"},
      {"smiles": "Cc1ccc2ccccc2n1", "cytotoxicity increase": "-7.88%"},
      {"smiles": "CC(C)(C)c1ccc(N)cc1", "cytotoxicity increase": "11.2%"},
      {"smiles": "Cc1ccccc1OCC(=O)O", "cytotoxicity increase": "1.68%"},
      {"smiles": "O=C(O)Cc1c(Cl)ccc(Cl)c1Cl", "cytotoxicity increase": "1.06%"},
      {"smiles": "CCCCCCCCCCCCCCBr", "cytotoxicity increase": "-9.17%"},
      {"smiles": "C=C(C)C(=O)OCCOC1CC2CC1C1C=CCC21", "note": "(stereo not given)", "cytotoxicity increase": "-1.77%"},
      {"smiles": "CCCCCCCC(=O)N(C)C", "cytotoxicity increase": "1.56%"},
      {"smiles": "COC(=O)/C=C(\\C)CCC=C(C)C", "cytotoxicity increase": "1.76%"},
      {"smiles": "Clc1cc(Cl)c(Cl)c(Cl)c1Cl", "cytotoxicity increase": "5.49%"},
      {"smiles": "CCCc1ncc(C(=O)O)s1", "cytotoxicity increase": "-1.36% [at 35.3 µM]"},
      {"smiles": "Cc1cc(C)c(N)c(Cl)c1", "cytotoxicity increase": "-2.44%"},
      {"smiles": "CC(C)C(=O)Nc1cccc(C2CN3CCSC3=N2)c1", "note": "(stereo not given)", "cytotoxicity increase": "-21.5% [at 35.3 µM]"},
      {"smiles": "COc1cc(C(=O)NC2CCCNC2)cc(OC)c1OC", "note": "(stereo not given)", "cytotoxicity increase": "-1.64% [at 35.3 µM]"},
      {"smiles": "CCO/C=C1\\N=C(c2ccccc2)OC1=O", "cytotoxicity increase": "-9.67%"},
      {"smiles": "CC(C)(C)C(=O)NCCCC(=O)O", "cytotoxicity increase": "-14% [at 35.3 µM]"},
      {"smiles": "C=CCCCCCCCCCCCCCC", "cytotoxicity increase": "-0.422% [at 15.8 µM]"},
      {"smiles": "Clc1ccc2c(c1)Nc1ccccc1S2", "cytotoxicity increase": "0.662% [at 35.3 µM]"},
      {"smiles": "Cc1ccc2cccnc2c1", "cytotoxicity increase": "-2.87%"},
      {"smiles": "Cc1ccc(OC(=O)CC(C)C)cc1", "cytotoxicity increase": "20.4%"},
      {"smiles": "CC(=O)c1c(C)cc(C(C)(C)C)cc1C", "Potency": "24.5 µM (active)"}
    ]}
  ]
}
